Results taken from the supplement of paper PMC7411054.
Where a name gives a salt, the structure may show the parent alone.

What was measured:
Conditions in all cases: treatment time: 24 h
[1] = tested on: A549-ACTB-RAB5A; experiment: lowest phenotypically active concentration; higher = less potent
Outline: (§1)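 After 24 h at 0.3, 1, 3 or 9 µM, with four wells per treatment, fifteen gene-edited A549, HepG2 and WPMY1 reporter lines carrying BFP, GFP and RFP/FusionRed were imaged live. Each well's live-cell features were expressed relative to solvent control wells. Deviation required ≥3 of 4 wells past the 95th percentile of control Euclidean distances, and reproducibility a median replicate Pearson correlation over the 95th percentile of non-replicates. Phenotypic activity rested on both.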

[2] = tested on: A549-CANX-COX4; experiment: as above
Outline: as §1

[3] = tested on: A549-GM130-SQSTM1; experiment: as above
Outline: as §1

[4] = tested on: A549-TP53BP1-CLTA; experiment: as above
Outline: as §1

[5] = tested on: A549-TUBA1B-RELA; experiment: as above
Outline: as §1

[6] = tested on: A549-ACTB-RAB5A; experiment: phenotypically active (imaging signature differs from DMSO and reproducible) at any of 0.3-9 uM (binary (1 = active, 0 = inactive)); higher = active
Outline: as §1

[7] = tested on: A549-CANX-COX4; experiment: as above
Outline: as §1

[8] = tested on: A549-GM130-SQSTM1; experiment: as above
Outline: as §1

[9] = tested on: A549-TP53BP1-CLTA; experiment: as above
Outline: as §1

[10] = tested on: A549-TUBA1B-RELA; experiment: as above
Outline: as §1

[11] = tested on: HepG2-ACTB-RAB5A; experiment: as above
Outline: as §1

[12] = tested on: HepG2-CANX-COX4; experiment: as above
Outline: as §1

[13] = tested on: HepG2-GM130-SQSTM1; experiment: as above
Outline: as §1

[14] = tested on: HepG2-TP53BP1-CLTA; experiment: as above
Outline: as §1

[15] = tested on: HepG2-TUBA1B-RELA; experiment: as above
Outline: as §1

[16] = tested on: WPMY1-ACTB-RAB5A; experiment: as above
Outline: as §1

[17] = tested on: WPMY1-CANX-COX4; experiment: as above
Outline: as §1

[18] = tested on: WPMY1-GM130-SQSTM1; experiment: as above
Outline: as §1

[19] = tested on: WPMY1-TP53BP1-CLTA; experiment: as above
Outline: as §1

[20] = tested on: WPMY1-TUBA1B-RELA; experiment: as above
Outline: as §1

SMILES	lowest phenotypically active concentration [1]	lowest phenotypically active concentration [2]	lowest phenotypically active concentration [3]	lowest phenotypically active concentration [4]	lowest phenotypically active concentration [5]	phenotypically active [6]	phenotypically active [7]	phenotypically active [8]	phenotypically active [9]	phenotypically active [10]	phenotypically active [11]	phenotypically active [12]	phenotypically active [13]	phenotypically active [14]	phenotypically active [15]	phenotypically active [16]	phenotypically active [17]	phenotypically active [18]	phenotypically active [19]	phenotypically active [20]
COc1cc(N2CCC(O)CC2)ccc1Nc1cc(Nc2ccccc2S(=O)(=O)C(C)C)c2cc[nH]c2n1 [Mps1-IN-1 dihydrochloride]	9 µM	9 µM	9 µM	9 µM	9 µM	1 (active)	1 (active)	1 (active)	1 (active)	1 (active)	1 (active)	1 (active)	1 (active)	1 (active)	1 (active)	1 (active)	1 (active)	1 (active)	1 (active)	0 (inactive)
O=C1NC(=O)[C@@H](c2cn3c4c(cccc24)CCC3)[C@@H]1c1c[nH]c2ccccc12 [tivantinib]	1 µM	1 µM	1 µM	1 µM	3 µM	1 (active)	1 (active)	1 (active)	1 (active)	1 (active)	1 (active)	1 (active)	1 (active)	1 (active)	1 (active)	1 (active)	1 (active)	1 (active)	1 (active)	1 (active)
C#Cc1cccc(Nc2ncnc3cc(OCCOC)c(OCCOC)cc23)c1 [erlotinib]	≤ 0.3 µM	3 µM	3 µM	1 µM	1 µM	1 (active)	1 (active)	1 (active)	1 (active)	1 (active)	1 (active)	1 (active)	1 (active)	1 (active)	1 (active)	0 (inactive)	0 (inactive)	0 (inactive)	0 (inactive)	0 (inactive)
COc1cc(C[C@H]2C(=O)OC[C@@H]2Cc2ccc(OC)c(OC)c2)ccc1O [Arctigenin]	3 µM	3 µM	3 µM	3 µM	9 µM	1 (active)	1 (active)	1 (active)	1 (active)	1 (active)	1 (active)	1 (active)	1 (active)	1 (active)	1 (active)	0 (inactive)	0 (inactive)	0 (inactive)	0 (inactive)	0 (inactive)
CN1CCN2c3ncccc3Cc3ccccc3C2C1 (configuration not stated) [Mirtazapine]						0 (inactive)	0 (inactive)	0 (inactive)	0 (inactive)	0 (inactive)	0 (inactive)	0 (inactive)	0 (inactive)	0 (inactive)	0 (inactive)	0 (inactive)	0 (inactive)	0 (inactive)	0 (inactive)	0 (inactive)
C=CCc1ccc(O)c(-c2ccc(O)c(CC=C)c2)c1 [Honokiol]	9 µM					1 (active)	0 (inactive)	0 (inactive)	0 (inactive)	0 (inactive)	0 (inactive)	0 (inactive)	0 (inactive)	0 (inactive)	0 (inactive)	0 (inactive)	0 (inactive)	0 (inactive)	0 (inactive)	0 (inactive)
Nc1nc(OCC2CCCCC2)c2nc[nH]c2n1	9 µM					1 (active)	0 (inactive)	0 (inactive)	0 (inactive)	0 (inactive)	0 (inactive)	0 (inactive)	0 (inactive)	0 (inactive)	0 (inactive)	0 (inactive)	0 (inactive)	0 (inactive)	0 (inactive)	0 (inactive)
COc1ccc2c(NC(=O)Nc3cccc(C(F)(F)F)n3)ccnc2c1	≤ 0.3 µM	9 µM	3 µM	9 µM	3 µM	1 (active)	1 (active)	1 (active)	1 (active)	1 (active)	1 (active)	1 (active)	1 (active)	1 (active)	1 (active)	1 (active)	1 (active)	1 (active)	1 (active)	0 (inactive)
O=C1CC(c2ccc(O)cc2)Oc2cc(O)cc(O)c21 (configuration not stated) [Naringenine]						0 (inactive)	0 (inactive)	0 (inactive)	0 (inactive)	0 (inactive)	0 (inactive)	0 (inactive)	0 (inactive)	0 (inactive)	0 (inactive)	0 (inactive)	0 (inactive)	0 (inactive)	0 (inactive)	0 (inactive)
CCOc1cc(CC(=O)N[C@@H](CC(C)C)c2ccccc2N2CCCCC2)ccc1C(=O)O [repaglinide]						0 (inactive)	0 (inactive)	0 (inactive)	0 (inactive)	0 (inactive)	0 (inactive)	0 (inactive)	0 (inactive)	0 (inactive)	0 (inactive)	0 (inactive)	0 (inactive)	0 (inactive)	0 (inactive)	0 (inactive)
CCCC(=O)O[C@]1(C(=O)COC(C)=O)CC[C@H]2[C@@H]3C[C@H](F)C4=CC(=O)C=C[C@]4(C)[C@@]3(F)[C@@H](O)C[C@@]21C [difluprednate]	≤ 0.3 µM	≤ 0.3 µM	≤ 0.3 µM	≤ 0.3 µM	≤ 0.3 µM	1 (active)	1 (active)	1 (active)	1 (active)	1 (active)	0 (inactive)	0 (inactive)	0 (inactive)	0 (inactive)	0 (inactive)	0 (inactive)	0 (inactive)	0 (inactive)	0 (inactive)	0 (inactive)
